Measurements from PubChem BioAssay (NCI).
The panel holds about 83,000 compounds, 20% with a hit somewhere; the sample as a whole holds those more often.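 Note: values are percent growth. 100 is the growth of untreated cells, values between 100 and 0 indicate rising inhibition; between -100 and 0 indicates cell death.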 Calls of active or inactive are those of the source. How the source made its calls: active means growth percent below 10; inactive means the rest.

How the values were obtained:
Experiment in all cases: NCI-60 one-dose screen, 48 h (100 = growth as untreated, 0 = no growth, -100 = all killed)
Settings in all cases: 10 µM unless noted
SK-MEL-2 melanoma = test system: SK-MEL-2 melanoma
EKVX NSCLC = test system: EKVX NSCLC
SN12C renal = test system: SN12C renal
UO-31 renal = test system: UO-31 renal
TK-10 renal = test system: TK-10 renal
ACHN renal = test system: ACHN renal
CAKI-1 renal = test system: CAKI-1 renal
A498 renal = test system: A498 renal
CCRF-CEM leukemia = test system: CCRF-CEM leukemia
MOLT-4 leukemia = test system: MOLT-4 leukemia
SR leukemia = test system: SR leukemia
RPMI-8226 leukemia = test system: RPMI-8226 leukemia
OVCAR-8 ovarian = test system: OVCAR-8 ovarian
OVCAR-5 ovarian = test system: OVCAR-5 ovarian
OVCAR-4 ovarian = test system: OVCAR-4 ovarian
SK-OV-3 ovarian = test system: SK-OV-3 ovarian
IGROV1 ovarian = test system: IGROV1 ovarian
OVCAR-3 ovarian = test system: OVCAR-3 ovarian
HS 578T breast = test system: HS 578T breast
NCI/ADR-RES ovarian = test system: NCI/ADR-RES ovarian

Measured: growth

CCCCCc1ccc(S(=O)(=O)Nc2cccc(-c3csc(NC(=O)CCCCCN4CCN(CCO)CC4)n3)c2)cc1
inactive: SK-MEL-2 melanoma 105% | EKVX NSCLC 81% | SN12C renal 85.2% | UO-31 renal 88.4% | TK-10 renal 127% | ACHN renal 99.4% | CAKI-1 renal 95.3% | A498 renal 76.8% | CCRF-CEM leukemia 46.7% | MOLT-4 leukemia 14.7% | OVCAR-8 ovarian 96.7% | OVCAR-5 ovarian 91.6% | OVCAR-4 ovarian 80.8% | SK-OV-3 ovarian 96.8% | IGROV1 ovarian 84.5% | OVCAR-3 ovarian 75.6% | HS 578T breast 86.1% | NCI/ADR-RES ovarian 99.6%
active: SR leukemia -19.2% | RPMI-8226 leukemia 7.46%

Cc1nc(-c2ccccc2O)ccc1C(=O)N=Nc1c(O)[nH]c2ccc(Br)cc12
inactive: SK-MEL-2 melanoma 104% | EKVX NSCLC 79.6% | SN12C renal 95.1% | UO-31 renal 73% | TK-10 renal 167% | ACHN renal 91.5% | CAKI-1 renal 84.6% | A498 renal 101% | CCRF-CEM leukemia 86.1% | MOLT-4 leukemia 102% | SR leukemia 101% | RPMI-8226 leukemia 87.9% | OVCAR-8 ovarian 97.9% | OVCAR-5 ovarian 101% | OVCAR-4 ovarian 102% | SK-OV-3 ovarian 97.7% | IGROV1 ovarian 89.7% | OVCAR-3 ovarian 103% | HS 578T breast 91.6% | NCI/ADR-RES ovarian 99.6%

NS(=O)(=O)c1ccc(Nc2nc(N/N=C/c3ccc(Cl)cc3)nc(Nc3ccccc3)n2)cc1
inactive: SK-MEL-2 melanoma 81.7% | EKVX NSCLC 76.6% | SN12C renal 81.6% | UO-31 renal 82.1% | TK-10 renal 103% | ACHN renal 90.1% | CAKI-1 renal 62.1% | A498 renal 76.3% | CCRF-CEM leukemia 19.4% | SR leukemia 19% | RPMI-8226 leukemia 54.7% | OVCAR-8 ovarian 67.9% | OVCAR-5 ovarian 83.4% | OVCAR-4 ovarian 83.6% | SK-OV-3 ovarian 104% | IGROV1 ovarian 66.8% | OVCAR-3 ovarian 70.4% | HS 578T breast 64.7% | NCI/ADR-RES ovarian 97.5%
active: MOLT-4 leukemia 1.53%

O=C(Cn1cc[n+](CC(=O)c2ccc(-c3ccccc3)cc2)c1)Nc1cccc2cccnc12
inactive: SK-MEL-2 melanoma 83% | EKVX NSCLC 86.8% | SN12C renal 75.9% | UO-31 renal 94.3% | TK-10 renal 119% | ACHN renal 105% | CAKI-1 renal 102% | A498 renal 88.6% | CCRF-CEM leukemia 64.9% | MOLT-4 leukemia 73.5% | SR leukemia 53.9% | RPMI-8226 leukemia 33.5% | OVCAR-8 ovarian 76.6% | OVCAR-5 ovarian 90.6% | OVCAR-4 ovarian 32.9% | SK-OV-3 ovarian 80% | IGROV1 ovarian 27.3% | OVCAR-3 ovarian 50.1% | HS 578T breast 75.8% | NCI/ADR-RES ovarian 97.9%

CCCn1cnc2c(c1=N)C(c1ccc(F)cc1)c1sc3c(CC)cccc3c1O2 (stereo not given)
active: A498 renal -25.7% | CCRF-CEM leukemia 8.39% | MOLT-4 leukemia 9.49% | SR leukemia 1.23% | RPMI-8226 leukemia 4.79% | OVCAR-3 ovarian -10.2% | NCI/ADR-RES ovarian -13.9%
inactive: SK-MEL-2 melanoma 49.4% | EKVX NSCLC 33.4% | SN12C renal 20.6% | UO-31 renal 27% | TK-10 renal 61.3% | ACHN renal 18.3% | CAKI-1 renal 20.7% | OVCAR-8 ovarian 26.2% | OVCAR-5 ovarian 23.3% | OVCAR-4 ovarian 26.6% | SK-OV-3 ovarian 40.3% | IGROV1 ovarian 10.2% | HS 578T breast 16.5%

COc1ccc(-c2cc(-c3ccc(Cl)cc3)c(C#N)c(=O)n2Cc2ccc(C(=O)O)cc2)cc1
inactive: SK-MEL-2 melanoma 61.9% | EKVX NSCLC 98.2% | SN12C renal 103% | UO-31 renal 68.1% | TK-10 renal 116% | ACHN renal 102% | CAKI-1 renal 70.3% | A498 renal 83% | CCRF-CEM leukemia 30.7% | MOLT-4 leukemia 53.1% | SR leukemia 28.9% | RPMI-8226 leukemia 79.9% | OVCAR-8 ovarian 99% | OVCAR-5 ovarian 105% | OVCAR-4 ovarian 88.6% | SK-OV-3 ovarian 114% | IGROV1 ovarian 96.9% | HS 578T breast 31.9% | NCI/ADR-RES ovarian 83.6%
active: OVCAR-3 ovarian 6.02%

COc1c(N2CC3CCCNC3C2)c(F)cc2c(=O)c(C(=O)N/N=C/c3ccccc3)cn(C3CC3)c12 (stereo not given)
inactive: SK-MEL-2 melanoma 111% | EKVX NSCLC 94.7% | SN12C renal 91.5% | UO-31 renal 86.4% | TK-10 renal 99.5% | ACHN renal 105% | CAKI-1 renal 91.9% | A498 renal 74.9% | CCRF-CEM leukemia 78.2% | MOLT-4 leukemia 79.3% | RPMI-8226 leukemia 73.1% | OVCAR-8 ovarian 99.9% | OVCAR-5 ovarian 107% | OVCAR-4 ovarian 93.1% | SK-OV-3 ovarian 111% | IGROV1 ovarian 99.6% | OVCAR-3 ovarian 102% | HS 578T breast 97.7% | NCI/ADR-RES ovarian 104%
active: SR leukemia 8.2%

COc1cc(/C=N/NC(=O)c2cn(C3CC3)c3c(OC)c(N4CC5CCCNC5C4)c(F)cc3c2=O)ccc1O (stereo not given)
inactive: SK-MEL-2 melanoma 113% | EKVX NSCLC 24.9% | SN12C renal 23.8% | UO-31 renal 81.1% | TK-10 renal 119% | ACHN renal 35.3% | CAKI-1 renal 82.9% | A498 renal 99.4% | OVCAR-8 ovarian 74.2% | OVCAR-5 ovarian 38.4% | SK-OV-3 ovarian 119% | IGROV1 ovarian 16.4% | HS 578T breast 107% | NCI/ADR-RES ovarian 98.5%
active: CCRF-CEM leukemia 2.53% | MOLT-4 leukemia 2.34% | SR leukemia -13.4% | RPMI-8226 leukemia -25% | OVCAR-4 ovarian -52.8% | OVCAR-3 ovarian -73%

COC(=O)C1(C)CCC[C@]2(C)[C@H]3C[C@H]4C(C(C)C)=C[C@]3(CC[C@@H]12)[C@H]1[C@@H]4[C@@H](OC(=O)c2ccco2)CC[C@@H]1OC(=O)c1ccco1 (stereo not given in full)
inactive: SK-MEL-2 melanoma 107% | EKVX NSCLC 99.1% | SN12C renal 101% | UO-31 renal 101% | TK-10 renal 105% | ACHN renal 112% | CAKI-1 renal 95.8% | A498 renal 115% | CCRF-CEM leukemia 105% | MOLT-4 leukemia 103% | SR leukemia 93.4% | RPMI-8226 leukemia 99.5% | OVCAR-8 ovarian 100% | OVCAR-5 ovarian 107% | OVCAR-4 ovarian 103% | SK-OV-3 ovarian 115% | IGROV1 ovarian 99.4% | OVCAR-3 ovarian 123% | HS 578T breast 110% | NCI/ADR-RES ovarian 107%

O=C(CCn1c[n+](CC(=O)c2ccc(-c3ccccc3)cc2)c2ccccc21)Nc1cccc2cccnc12
inactive: SK-MEL-2 melanoma 65.4% | EKVX NSCLC 61.9% | SN12C renal 53.6% | UO-31 renal 82.6% | TK-10 renal 97.5% | ACHN renal 103% | CAKI-1 renal 77.7% | A498 renal 88.7% | CCRF-CEM leukemia 36.1% | MOLT-4 leukemia 47.9% | OVCAR-8 ovarian 52.5% | OVCAR-5 ovarian 81.9% | OVCAR-4 ovarian 24.8% | SK-OV-3 ovarian 74.9% | IGROV1 ovarian 10.5% | OVCAR-3 ovarian 28.5% | HS 578T breast 62.8% | NCI/ADR-RES ovarian 99.1%
active: SR leukemia 9.22% | RPMI-8226 leukemia 3.25%

NC(N)=Nc1ccc(Oc2cccc(Nc3ccc(Br)c(C(F)(F)F)c3)c2)cn1
inactive: UO-31 renal 38.6% | SK-OV-3 ovarian 32.2% | NCI/ADR-RES ovarian 55.7%
active: SK-MEL-2 melanoma -45.1% | EKVX NSCLC -68.8% | SN12C renal -87.7% | TK-10 renal 7.85% | ACHN renal 1.96% | CAKI-1 renal -5.28% | A498 renal -25.1% | CCRF-CEM leukemia 0.633% | MOLT-4 leukemia -35.6% | SR leukemia -50.7% | RPMI-8226 leukemia -40% | OVCAR-8 ovarian -60.6% | OVCAR-5 ovarian -56.6% | OVCAR-4 ovarian -75.2% | IGROV1 ovarian -74.7% | OVCAR-3 ovarian -94.3% | HS 578T breast -15.3%

COc1ccc(S(=O)(=O)NCCCNc2nccc(-c3[nH]c(-c4ccccc4)nc3-c3ccc(Cl)c(O)c3)n2)cc1
inactive: SK-MEL-2 melanoma 15.4% | EKVX NSCLC 113% | SN12C renal 84.2% | UO-31 renal 116% | TK-10 renal 126% | ACHN renal 96.2% | CAKI-1 renal 102% | A498 renal 116% | CCRF-CEM leukemia 40.3% | MOLT-4 leukemia 51.2% | SR leukemia 61.9% | RPMI-8226 leukemia 49.8% | OVCAR-8 ovarian 67% | OVCAR-5 ovarian 104% | OVCAR-4 ovarian 101% | SK-OV-3 ovarian 112% | IGROV1 ovarian 93.6% | OVCAR-3 ovarian 71.8% | HS 578T breast 112% | NCI/ADR-RES ovarian 103%

Nc1cc(-c2c[nH]c3ccc(Br)cc23)nc2cc(-c3c[nH]c4ccc(Br)cc34)nn12
active: SK-MEL-2 melanoma -43.7% | ACHN renal 7.87% | A498 renal 7.08% | CCRF-CEM leukemia 7.39% | MOLT-4 leukemia -3.94% | SR leukemia -1.79% | OVCAR-5 ovarian 7.96%
inactive: EKVX NSCLC 31.7% | SN12C renal 26.8% | UO-31 renal 41.3% | TK-10 renal 35.7% | CAKI-1 renal 21.1% | RPMI-8226 leukemia 15.9% | OVCAR-8 ovarian 24.5% | OVCAR-4 ovarian 40.8% | SK-OV-3 ovarian 116% | IGROV1 ovarian 22.2% | OVCAR-3 ovarian 22.6% | HS 578T breast 54.4% | NCI/ADR-RES ovarian 35.5%

CN1CCN(Cc2ccc(NC(=O)c3cncc(C#Cc4cnc5ccc(N6CCN(C)CC6)nn45)c3)cc2C(F)(F)F)CC1
inactive: SK-MEL-2 melanoma 56.4% | SN12C renal 15.7% | UO-31 renal 20.1% | TK-10 renal 59% | A498 renal 43.7% | OVCAR-5 ovarian 61.4% | OVCAR-4 ovarian 10.9% | SK-OV-3 ovarian 92%
active: EKVX NSCLC -84.9% | ACHN renal -98.1% | CAKI-1 renal -95.3% | CCRF-CEM leukemia -2.14% | MOLT-4 leukemia -26.2% | SR leukemia -52.2% | RPMI-8226 leukemia -13.9% | OVCAR-8 ovarian -81.8% | IGROV1 ovarian -37.2% | OVCAR-3 ovarian -76.9% | HS 578T breast -23.1% | NCI/ADR-RES ovarian -31.3%

O=C(CCC(=O)N1CCOCC1)OCCCCCCSc1ccc([N+](=O)[O-])c2nonc12
active: SK-MEL-2 melanoma -40.6% | EKVX NSCLC 1.52% | SN12C renal -74.7% | UO-31 renal -84.2% | ACHN renal -97.7% | CAKI-1 renal -31.2% | CCRF-CEM leukemia -5.49% | MOLT-4 leukemia -2.71% | SR leukemia -2.69% | RPMI-8226 leukemia -21.1% | OVCAR-8 ovarian -6.75% | OVCAR-5 ovarian -20.1% | OVCAR-4 ovarian -83.7% | IGROV1 ovarian -88.7% | OVCAR-3 ovarian -66.9% | HS 578T breast -8.04% | NCI/ADR-RES ovarian 2.86%
inactive: TK-10 renal 13.4% | A498 renal 12.8% | SK-OV-3 ovarian 39.8%
